PubChem BioAssay AID493036 (Sanford-Burnham Center for Chemical Genomics, 2011)
Out of some 330,000 compounds screened, about 560 (0.17%) were called active. This is one part of a sample in which actives are shown more often than they occur.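 How the source made its calls: active means activation at or above 40% of the spot to cytoplasm intensity ratio, with at least 20 cells analyzed; inconclusive means wells under 20 cells, flagged as cytotoxic or low count; inactive means the rest.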

Tests used:
[1] = NTR1-driven beta-arrestin-GFP spot formation – imaging, U2OS cells, high content, primary screen (AID 493036); settings: agonist mode, measured here: cell count, cytotoxicity flag, at 20 µM;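 on activation: 0% = DMSO without peptide and 100% = 100 nM NTR1 peptide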
[2] = target: Neurotensin receptor type 1 (Homo sapiens) (UniProt P30989); experiment: as above; settings: agonist mode, at 20 µM, stronger effect = higher value
Neurotensin receptor type 1 (Homo sapiens), sequence (P30989 whole entry, looked up): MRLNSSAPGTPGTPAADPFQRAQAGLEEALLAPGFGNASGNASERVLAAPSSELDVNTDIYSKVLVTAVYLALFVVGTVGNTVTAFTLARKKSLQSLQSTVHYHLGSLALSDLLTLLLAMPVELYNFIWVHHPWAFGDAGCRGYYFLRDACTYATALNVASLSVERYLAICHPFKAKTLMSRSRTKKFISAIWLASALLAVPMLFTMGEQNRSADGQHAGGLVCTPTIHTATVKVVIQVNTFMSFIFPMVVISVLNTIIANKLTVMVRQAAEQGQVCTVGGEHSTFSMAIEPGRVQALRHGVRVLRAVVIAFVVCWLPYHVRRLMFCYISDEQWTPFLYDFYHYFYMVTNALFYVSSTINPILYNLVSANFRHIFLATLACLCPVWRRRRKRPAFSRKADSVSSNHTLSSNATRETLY

Compound | cell count [1] | activation [2]
CN1/C(=C\C=C2\N=C(c3ccc(F)cc3)OC2=O)C(C)(C)c2ccccc21 | 59 cells | -1% (inactive)
CN(C(=O)c1cccc(NC(=O)C2CCN(C(=O)OC(C)(C)C)CC2)c1)C1CCC1 | 52 cells | -0.7% (inactive)
O=C(/C(=C/c1cccc(Cl)c1)c1nc2ccccc2[nH]1)c1ccccc1 | 59 cells | 40.5% (active)
Cc1cc2c(cc1C)N(C(=O)CN1C(=O)c3ccccc3C1=O)C(C)(C)c1ssc(=S)c1-2 | 52 cells | 23.8% (inactive)
Cc1cccc(-n2c(SCC(N)=O)nc3c(c2=O)C2(CCCCC2)Cc2ccccc2-3)c1 | 62 cells | 49.9% (active)
NS(=O)(=O)c1ccc(CCNC(=O)c2ccc([N+](=O)[O-])cc2[N+](=O)[O-])cc1 | 46 cells | -0.2% (inactive)
COc1cc(OC)cc(C(=O)NNC(=O)CCOc2ccccc2OC)c1 | 73 cells | -0.7% (inactive)
COCC(C)n1c(C)cc(C(=O)CSc2cc(C)c3ccccc3n2)c1C (centres undefined) | 54 cells | 5% (inactive)
COc1ccc(CC(NC(C)=O)C(=O)N2CCN(C(=O)Nc3cccc(Cl)c3)CC2)cc1OC (centres undefined) | 63 cells | -0.5% (inactive)
CC(C)(C)OC(=O)CNC(=O)c1[nH]cnc1C(=O)N[C@@H](Cc1ccccc1)C(=O)OCc1ccccc1 | 87 cells | 15.2% (inactive)
O=C(N/N=C/c1ccccn1)c1cccc(NC(=O)c2ccc(Cl)cc2)c1 | 56 cells | 2.8% (inactive)
CNC[C@H](CC1CCCCC1)NC[C@H](NCCC1CCCC1)[C@H](C)O | 59 cells | 4.7% (inactive)
CCCCNc1c(-c2ccc(OC)c(Sc3ccc(OC)cc3)c2)nc2ccc(Cl)cn12 | 52 cells | 3.2% (inactive)
CC(=O)c1cnn(-c2cc(Oc3ccc(F)cc3)ncn2)c1C | 34 cells | -1.1% (inactive)
COc1ccc(C)cc1NC(=O)C(Sc1ccccc1)c1ccccc1 (centres undefined) | 44 cells | 1.2% (inactive)
CCOc1ccccc1NC(=O)Cn1nnc(C(=O)NCc2cccs2)c1N | 61 cells | 1.8% (inactive)
Cn1c(C(=O)O)ccc1S(=O)(=O)N(Cc1ccccc1)Cc1ccccc1 | 65 cells | 0.5% (inactive)
Cc1cc(Cl)ccc1OCc1nc(-c2ccncc2)no1 | 20 cells | 1.2% (inactive)
C=CCNc1nc(N)c([N+](=O)[O-])c(NC2CCCCC2)n1 | 87 cells | 5.1% (inactive)
Nc1c(-c2ccc(F)cc2)cnc2ncnn12 | 91 cells | -0.2% (inactive)
CC1(C)CC(=O)C=C(N2CCOCC2)C1 | 46 cells | 0.2% (inactive)
CCCCOc1ccc(C(=O)NCC(=O)OCC(=O)c2c(N)n(C)c(=O)n(C)c2=O)cc1 | 49 cells | -0.7% (inactive)
O=C(N[C@@H](Cc1ccccc1)C(=O)OCc1ccccc1)c1nc[nH]c1C(=O)NC1CCNCC1 | 66 cells | 4% (inactive)
CC(=O)N1C(C)c2ccccc2C(C)(C)CC12CCCCC2 (centres undefined) | 51 cells | 0.8% (inactive)
COc1ccccc1CN(C)c1nnnn1-c1ccccc1 | 50 cells | 1.1% (inactive)
CC1=CC=CN2C1=NC(=O)CC2(C)C(=O)N(CC(=O)NC1CCCC1)c1ccccc1C (centres undefined) | 39 cells | 1% (inactive)

Compound | cell count [1] | activation [2]
CCCCOc1ccc(N(CC(=O)NC(C)C)C(=O)CCC(=O)Nc2ccccn2)cc1 | 43 cells | -1.4% (inactive)
CCCS(=O)(=O)N1CCC(C(=O)NCCc2ccc(OC)c(OC)c2)CC1 | 46 cells | -0.4% (inactive)
Cc1coc(C)c1C(=O)CC1(O)C(=O)N(C)c2ccc(Cl)cc21 (centres undefined) | 91 cells | -1% (inactive)
COc1ccccc1-n1c(SCC(=O)Nc2cccc(C(=O)O)c2)nnc1-c1ccccc1O | 50 cells | -0.1% (inactive)
Cc1cc2occ(CC(=O)NNC(=O)c3ccccc3F)c2cc1C | 58 cells | 0.7% (inactive)
Cc1c(NC(=O)CCC2CCCCC2)cc(C(=O)N2CCOCC2)cc1[N+](=O)[O-] | 61 cells | 1.4% (inactive)
Cc1nn(C)c(Oc2ccccc2)c1CCNS(=O)(=O)c1ccc(F)cc1 | 76 cells | -0.4% (inactive)
CC(=O)c1ccc(N2Cc3ccccc3C2)cc1 | 66 cells | 0.5% (inactive)
COCC(C)OC(=O)c1c(N)n(CCCN2CCOCC2)c2nc3ccccc3nc12 (centres undefined) | 68 cells | -1% (inactive)
Cc1ccc(C(=O)N/N=C\c2cc(Br)c(Br)o2)cn1 | 42 cells | 3.4% (inactive)
COc1ccc(S(=O)(=O)N2CCCCC2)cc1NC(=O)COc1ccccc1 | 55 cells | 2.1% (inactive)
COC(=O)C1=C(NC(=O)C(C)(C)C)CCS1 | 55 cells | -0.2% (inactive)
COCCNC(=S)N/N=C/c1c(C)[nH]c2ccccc12 | 45 cells | 1.2% (inactive)
Cc1ccc(NC(=O)COc2coc(CN3CCc4ccccc4C3)cc2=O)cc1Cl | 63 cells | 40.7% (active)
Cc1cc(C)n(CCNS(=O)(=O)c2ccc(Cl)cc2)n1 | 44 cells | 1.1% (inactive)
Cc1ccc(C(=O)N/C(=C\c2cn(S(=O)(=O)N(C)C)c3ccccc23)C(=O)N2CCCC2)cc1 | 61 cells | 1.6% (inactive)
Cc1nnc(-c2ccc(Oc3ccc(C)c(C)c3)c([N+](=O)[O-])c2)o1 | 52 cells | -0.2% (inactive)
CC(C)C(C)(C#N)NC(=O)CSc1nc2scc(-c3ccccc3)c2c(=O)[nH]1 (centres undefined) | 65 cells | 6.5% (inactive)
FC(F)(F)c1cccc(-c2nc(COc3ccc(Cl)cc3Cl)no2)c1 | 40 cells | -2% (inactive)
Cc1ccc(-n2c(SCC(=O)NCc3ccc4c(c3)OCO4)nnc2-c2cccnc2)c(C)c1 | 50 cells | -0.8% (inactive)
O=C1CCC(CCC(=O)N2CCCC(C(=O)c3ccc(Cl)cc3)C2)=NN1 (centres undefined) | 70 cells | -0.5% (inactive)
COc1ccc(Cc2nnc(N/N=C/c3ccccc3O)[nH]c2=O)cc1OC | 65 cells | 0% (inactive)
Nc1nc(NCC2CCCO2)nc(Nc2ccccc2F)c1[N+](=O)[O-] (centres undefined) | 40 cells | 0.5% (inactive)
CC1(C)Cc2ccccc2-c2nc(CN3CCOCC3)[nH]c(=O)c21 | 89 cells | -0.1% (inactive)
CCC1(CC)C(=O)C2=C3C1[C@H](C(=O)OC)C=C(C(=O)OC)C[C@H]3[C@H]1C(=O)N(Cc3ccccc3)C(=O)[C@H]1[C@H]2C (some centres undefined) | 56 cells | 4.6% (inactive)
Cc1cccc(-c2nc(Nc3ccc(O)cc3)c3ccccc3n2)c1 | 84 cells | 60.9% (active)
